{"source": "ChEMBL document CHEMBL4513216", "about": "“Probing the Open Global Health Chemical Diversity Library for Multistage-Active Starting Points for Next-Generation Antimalarials” (ACS Infect Dis, 2020)", "note": "About 8,600 (12%) of roughly 69,000 compounds showed an effect of 50% or more. The sample as a whole holds a higher share of strong results than the screen did."}
{"system": "Plasmodium berghei", "experiment": "Screen against P. berghei liver stage (PbLuc), transformed with Luciferase, at 10uM", "type": "functional, HepG2", "details": "tested at 10 uM", "units": {"INHIBITION": "%"}}
{"compound": "C[C@H]1CN(CC2CCOCC2)C[C@@]12CCN(Cc1cccnc1)C2=O", "INHIBITION": 3.81}
{"compound": "Cn1nccc1CNC(=O)C1CCCCC1", "INHIBITION": 33}
{"compound": "CNC(=O)c1cccc(CN2CCN(c3ccncc3)CC2)c1", "INHIBITION": 35.1}
{"compound": "Cc1cc(-c2cnc(N3CCNC(=O)C3)nc2-c2ccncc2)on1", "INHIBITION": 50.8}
{"compound": "Cc1ccccc1N1CCCN(CC2(O)CCCNC2)CC1", "note": "(configuration not stated)", "INHIBITION": 39.9}
{"compound": "CCOc1ncnc2c1CCN(Cc1cccs1)CC2", "INHIBITION": 36.2}
{"compound": "COc1ccc(-c2nc(CN3CCc4cncnc4C3)no2)cc1", "INHIBITION": 5.72}
{"compound": "CCCc1ccc(S(=O)(=O)NCCNC(=O)c2ccoc2)cc1", "INHIBITION": 5.05}
{"compound": "OC1(CN2CCN(c3cccc(C(F)(F)F)c3)CC2)CNCCOC1", "note": "(configuration not stated)", "INHIBITION": 41.5}
{"compound": "CN1N=C(C(=O)N2CCCC(CCc3c(F)cccc3F)C2)CCC1=O", "note": "(configuration not stated)", "INHIBITION": 0.139}
{"compound": "CCNc1cc2c(nn1)CCN(C(=O)Cc1ccc(C)nc1)C2", "INHIBITION": -42.1}
{"compound": "Cc1ccnn1CCC(=O)N1CCCC2(C1)NC(=O)c1ccccc1O2", "note": "(configuration not stated)", "INHIBITION": -2.2}
{"compound": "COCCNC(=O)[C@@H]1CC[C@@H]2[C@@H](CCN2c2ncc(F)cn2)O1", "INHIBITION": 0.734}
{"compound": "CC(CNS(C)(=O)=O)c1ccc(F)c(F)c1", "note": "(configuration not stated)", "INHIBITION": 60.4}
{"compound": "CCn1cc(CN2CCC(O)(Cn3ccc4ncccc43)CC2)cn1", "INHIBITION": 38.8}
{"compound": "Cc1nc(C)c(C(=O)N2CCCc3c(F)cccc32)o1", "INHIBITION": 35.2}
{"compound": "Cc1cc(C(=O)N(C)S(C)(=O)=O)ccc1F", "INHIBITION": 61}
{"compound": "O=C1CCC(c2ccccc2)=NN1CN1CCCCCC1", "INHIBITION": 25.3}
{"compound": "CCOc1ccc(CNC(=O)N(C)Cc2ncnn2C)cc1C", "INHIBITION": 49}
{"compound": "O=C([C@H]1C[C@H]2OCC[C@H]2N(Cc2ccc(F)cc2)C1)N1CCCCO1", "INHIBITION": 38.1}
{"compound": "CCC[C@@H]1CN(C(=O)c2cc3ccccc3cc2O)C[C@H]1N(C)C", "INHIBITION": 51.5}
{"compound": "CCOc1ccc(Cl)c(C(=O)N2CCN(CC(O)CC)CC2)n1", "note": "(configuration not stated)", "INHIBITION": 14.1}
{"compound": "CCc1nc(Nc2ccc(C(=O)NC)cc2)c2c(n1)c(C)nn2CC", "INHIBITION": 18.85}
{"compound": "Cc1ccc2cc(C3(O)CCN(C(=O)CSC(C)C)CC3)ccc2n1", "INHIBITION": 81.6}
{"compound": "O=C(c1cnc(O)c(Cl)c1)N1CCCC(c2nccs2)C1", "note": "(configuration not stated)", "INHIBITION": 26.9}
{"compound": "CC(C)C[C@H](NCc1cc(O)c2cccc(F)c2n1)C(N)=O", "INHIBITION": 3.03}
{"compound": "Cc1cccc(CN2C[C@@H]3CN(C(=O)C4CC=CC4)C[C@@H]3C2=O)n1", "INHIBITION": 14.9}
{"compound": "COc1cccc(Nc2nc(-c3ccncc3)nc3c2CNCC3)c1", "INHIBITION": 51.7}
{"compound": "COCCc1noc(CN2CCC(c3ccccc3C(=O)O)C2)n1", "note": "(configuration not stated)", "INHIBITION": 35.7}
{"compound": "CCCS(=O)(=O)N1C[C@@H]2COC[C@@H](Cc3nc(C)no3)[C@@H]2C1", "INHIBITION": 61.9}
{"compound": "CN1CCC(n2cc3nc(N)[nH]cc-3c2=O)CC1", "INHIBITION": 43.3}
{"compound": "CN1CCN2C[C@@H](CO)[C@H](c3ccccc3)[C@H]2C1", "INHIBITION": 17.7}
{"compound": "CN(C)C(=O)c1cc(-c2ccncc2)[nH]n1", "INHIBITION": -8.28}
{"compound": "Cc1cc(NCCCNS(C)(=O)=O)nc2ccccc12", "INHIBITION": 62}
{"compound": "CCC(CC)C(=O)N1CCN(Cc2cc(=O)c3ccccc3[nH]2)CC1", "INHIBITION": 33.4}
{"compound": "Cc1ccccc1-c1cc(NC(=O)Cn2ccccc2=O)n(C)n1", "INHIBITION": -3.94}
{"compound": "O=C(NCc1nnc2ccccn12)N1CCOC(c2ccsc2)C1", "note": "(configuration not stated)", "INHIBITION": 32}
{"compound": "CC(C)=CCCC1(C)C=Cc2c(cc(C)n(CC(=O)O)c2=O)O1", "note": "(configuration not stated)", "INHIBITION": 18.3}
{"compound": "Cc1cccc(C(=O)Nc2c(C(N)=O)n[nH]c2C)c1C", "INHIBITION": -41.9}
{"compound": "CC(C)CN(C)S(=O)(=O)c1ccc(Cl)cc1C#N", "INHIBITION": -10.4}
{"compound": "CC(C)CNC(=O)C1(Cc2ccccc2-c2cccs2)CCNC1", "note": "(configuration not stated)", "INHIBITION": 14.7}
{"compound": "Cc1cc(C(=O)NC(COCC(C)C)c2ccco2)no1", "note": "(configuration not stated)", "INHIBITION": 11.9}
{"compound": "O=C(Nc1ccccc1)N1C[C@@H]2CC[C@H]1CN(Cc1ccccc1)C2", "INHIBITION": 32.5}
{"compound": "COc1cc(NC2CCCN(c3ncccc3C#N)C2)cc(OC)c1", "note": "(configuration not stated)", "INHIBITION": 42.1}
{"compound": "COC(C)c1cccc(NCc2cccc(O)c2)c1", "note": "(configuration not stated)", "INHIBITION": -52.4}
{"compound": "COC(C)c1cccc(NCc2cccs2)c1", "note": "(configuration not stated)", "INHIBITION": 50.1}
{"compound": "CN(C(=O)c1cccc(NCC(=O)O)c1)C(C1CC1)C1CC1", "INHIBITION": 44.8}
{"compound": "CN1CCc2ccc(NCc3cccs3)cc2C1=O", "INHIBITION": -99.6}
{"compound": "CN(C(=O)c1cccc(NCc2cccs2)c1)C(C1CC1)C1CC1", "INHIBITION": 64.8}
{"compound": "COC(C)c1cccc(NCc2ccsc2)c1", "note": "(configuration not stated)", "INHIBITION": 32.8}
{"compound": "Cc1n[nH]c2nc(-c3cccc(Cl)c3)cc(C(=O)O)c12", "INHIBITION": -1.99}
{"compound": "O=C1CC2(CCSC2)C(=O)N1Cc1coc(-c2ccc(F)cc2)n1", "note": "(configuration not stated)", "INHIBITION": -19.7}
